Test results as given in PubChem BioAssay (NCATS).
Inconclusive results are not listed. Calls of active or inactive are those of the source. The call rests on the fitted dose curve.

target: Peroxisome proliferator-activated receptor delta (Homo sapiens) (UniProt Q03181); test: qHTS assay for small molecule agonists of peroxisome proliferator-activated receptor delta signaling (AID 588534); details: HEK293T PPARdelta-UAS-bla, beta-lactamase ratio, 18 h; series mostly up to 76.7 µM
From the text: NIH Chemical Genomics Center [NCGC] U.S. Environmental Protection Agency [EPA] National Institutes of Environmental Health Sciences [NIEHS] National Toxicology Program [NTP] NCGC Assay Overview The Peroxisome proliferator-activated receptors (PPARs) are lipid-activated transcription factors of the nuclear receptor superfamily with three distinct subtypes namely PPAR alpha, PPAR delta (also called PPAR beta) and PPAR gamma. All these subtypes heterodimerizes with Retinoid X receptor (RXR) and have different physiological functions. […] This role of PPAR delta implicates the potential use of its ligands in the treatment of metabolic disorders.
Compounds were screened in a titration series in 1536-well format. […] Concentration-response titration points for each compound were fitted to the Hill equation yielding concentrations of half-maximal stimulation (EC50) and maximal response (efficacy) values. qHTS protocol for PPAR-delta beta-lactamase assay in agonist mode [Step] [Parameter] [Value] [Description] 1. Reagent; 6 uL; 4000 cells/well 2. Incubation; 37 C for 5 hrs 3. Compounds; 23 nL; 0.59 nM to 92 uM 4. […] Incubation; 37 C for 18 hrs 6. Detection reagent; 1 uL of CCF4-dye 7. Incubation; RT for 2 hrs 8. Detection; Fluorescence; Envision plate reader

Sequence of Peroxisome proliferator-activated receptor delta (Homo sapiens) (Q03181 whole entry, looked up): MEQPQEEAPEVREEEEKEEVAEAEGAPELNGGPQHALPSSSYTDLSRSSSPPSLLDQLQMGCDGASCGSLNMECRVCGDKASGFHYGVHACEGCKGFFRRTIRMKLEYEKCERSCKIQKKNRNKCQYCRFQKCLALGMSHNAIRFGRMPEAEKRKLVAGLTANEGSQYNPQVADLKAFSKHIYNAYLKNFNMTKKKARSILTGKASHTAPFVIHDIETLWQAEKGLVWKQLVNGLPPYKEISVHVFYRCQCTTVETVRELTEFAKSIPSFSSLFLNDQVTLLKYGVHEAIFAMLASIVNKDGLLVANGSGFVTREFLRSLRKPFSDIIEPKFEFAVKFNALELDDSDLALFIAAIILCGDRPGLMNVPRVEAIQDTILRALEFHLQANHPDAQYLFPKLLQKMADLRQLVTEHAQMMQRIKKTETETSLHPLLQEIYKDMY

Row | SMILES | outcome
1 | COc1cnc(OC)n2nc(NS(=O)(=O)c3c(OCC(F)F)cccc3C(F)(F)F)nc12 | inactive
2 | COC(=O)c1sccc1S(=O)(=O)NC(=O)Nc1nc(C)nc(OC)n1 | inactive
3 | O=C(/C=C/c1ccc(O)c(O)c1)O[C@@H](C(=O)O)[C@@H](OC(=O)/C=C/c1ccc(O)c(O)c1)C(=O)O | inactive
4 | CC(C)S | inactive
5 | O=C(O)c1cccc([N+](=O)[O-])c1 | inactive
6 | Cc1ccc(N=Nc2c(O)ccc3ccccc23)c([N+](=O)[O-])c1 | inactive
7 | N#Cc1ccccc1 | inactive
8 | CC(O)COC(C)(C)C (stereo not given) | inactive
9 | NC(N)=O | inactive
10 | Cc1c(C(=O)O)c(O)cc2c1C(=O)c1c(O)c([C@H]3O[C@H](CO)[C@@H](O)[C@H](O)[C@H]3O)c(O)c(O)c1C2=O | inactive
11 | CCOP(=O)(NC(C)C)Oc1ccc(S(C)(=O)=O)c(C)c1 (stereo not given) | inactive
12 | Cc1cscn1 | inactive
13 | O=[As](O)(O)O | inactive
14 | CCOP(=S)(OCC)OC(Cl)C(Cl)(Cl)Cl (stereo not given) | inactive
15 | Clc1ccc([C@]2(Cn3cncn3)C[C@@H](Br)CO2)c(Cl)c1 | inactive
16 | O=C(O)c1ccc(Cl)cc1Cl | inactive
17 | CC(C)(C)C(O)/C(=C\c1ccc(Cl)cc1Cl)n1cncn1 (stereo not given) | inactive
18 | O=C(O)c1c(Cl)cccc1Cl | inactive
19 | Cc1ccc(S(=O)(=O)NC2CCCCC2)cc1 | inactive
20 | C=C(C)C(=O)OCCOC(=O)C(=C)C | inactive

Row | SMILES | outcome
21 | O=C=Nc1ccc(Cl)cc1 | inactive
22 | c1ccc(-c2ccc(-c3ccccc3)cc2)cc1 | inactive
23 | CCOP(=O)(SC(C)CC)N1CCSC1=O (stereo not given) | inactive
24 | CCN(CC)c1cccc(O)c1 | inactive
25 | CC(O)CN(CC(C)O)CC(C)O (stereo not given) | inactive
26 | CCCCCCCCCCCCC1CO1 (stereo not given) | inactive
27 | Nc1cccc(C(F)(F)F)c1 | inactive
28 | Cc1ccccc1C#N | inactive
29 | CCc1c(C(=O)O)c(=O)cnn1-c1ccc(Cl)cc1 | inactive
30 | NC(=S)NNC(N)=S | inactive
31 | CCOC(=O)COc1cc(-n2ncc(C(F)(F)F)c(C)c2=O)c(F)cc1Cl | inactive
32 | CC(C)C=O | inactive
33 | COC(C)=O | inactive
34 | CCCCN(CC)C(=O)SCCC | inactive
35 | NNS(=O)(=O)c1ccc(Oc2ccc(S(=O)(=O)NN)cc2)cc1 | inactive
36 | O=C(O)c1ccc(C(=O)O)cc1 | inactive
37 | CC12CCC(CC1=O)C2(C)C (stereo not given) | inactive
38 | CSc1nnc(C(C)(C)C)c(=O)n1N | inactive
39 | O=C(O)CN(CCCN(CC(=O)O)CC(=O)O)CC(=O)O | inactive
40 | C=C(C)C(=O)OCCN(C)C | inactive
